Laboratory results reported in ChEMBL document CHEMBL1201862, “PubChem BioAssay data set” (2004).
Out of some 310,000 compounds screened, about 11,000 (3.5%) were called active. Another 8% or so got no clear call; they are omitted. No cut-off for these calls is given here. The sample as a whole holds a higher share of actives than the screen did.

Molecular target: Nuclear receptor ROR-gamma (Mus musculus) (UniProt P51450)
Test: VP16 counterscreen qHTS for inhibitors of ROR gamma transcriptional activity.
Type: functional

Sequence of Nuclear receptor ROR-gamma (Mus musculus) (P51450 whole entry): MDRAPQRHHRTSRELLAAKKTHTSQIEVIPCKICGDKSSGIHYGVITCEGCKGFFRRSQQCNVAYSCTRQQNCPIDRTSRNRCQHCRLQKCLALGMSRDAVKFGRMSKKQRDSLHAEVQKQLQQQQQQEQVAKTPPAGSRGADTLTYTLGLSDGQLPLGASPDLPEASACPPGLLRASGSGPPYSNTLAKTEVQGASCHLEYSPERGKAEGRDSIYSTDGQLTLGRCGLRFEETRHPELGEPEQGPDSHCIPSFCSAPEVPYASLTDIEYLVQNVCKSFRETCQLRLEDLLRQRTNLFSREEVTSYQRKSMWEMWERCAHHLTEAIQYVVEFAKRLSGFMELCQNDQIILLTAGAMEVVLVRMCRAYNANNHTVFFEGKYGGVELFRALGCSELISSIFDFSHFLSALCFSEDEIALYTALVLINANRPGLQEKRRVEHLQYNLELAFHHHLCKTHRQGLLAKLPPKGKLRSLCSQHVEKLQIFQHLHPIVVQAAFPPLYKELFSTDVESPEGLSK

Potency, active:
Cc1ccc(-n2c(C)cc(C(=O)COC(=O)c3cccnc3O)c2C)cc1 224 µM
O=C(Oc1c(Cl)cc(Cl)c2cccnc12)c1cccc([N+](=O)[O-])c1 200 µM
O=C(N/N=C(\c1ccccc1)c1cccnc1)c1cccc(F)c1 891 µM
COc1cccc2sc(Nc3nc(-c4ccccn4)cs3)nc12 355 µM
O=C(NC1CCCCCCC1)C1CCN(c2nc3ccccc3o2)CC1 631 µM
